Source: PubChem BioAssay
NPSR antagonist = qHTS Assay for Antagonists of the Neuropeptide S Receptor: cAMP Signal Transduction; Q6W5P4; CHO-NPSR cells, cAMP TR-FRET, antagonist mode; Potency, µM (series often up to 38.3 µM), without a hit: at the top dose activity change, negative = inhibition, actives largely listed as inhibitors; 220,000 compounds, 1% hits; further: nearly all actives have a fitted effect of over 50% in size
Target sequence (Q6W5P4 whole entry, looked up): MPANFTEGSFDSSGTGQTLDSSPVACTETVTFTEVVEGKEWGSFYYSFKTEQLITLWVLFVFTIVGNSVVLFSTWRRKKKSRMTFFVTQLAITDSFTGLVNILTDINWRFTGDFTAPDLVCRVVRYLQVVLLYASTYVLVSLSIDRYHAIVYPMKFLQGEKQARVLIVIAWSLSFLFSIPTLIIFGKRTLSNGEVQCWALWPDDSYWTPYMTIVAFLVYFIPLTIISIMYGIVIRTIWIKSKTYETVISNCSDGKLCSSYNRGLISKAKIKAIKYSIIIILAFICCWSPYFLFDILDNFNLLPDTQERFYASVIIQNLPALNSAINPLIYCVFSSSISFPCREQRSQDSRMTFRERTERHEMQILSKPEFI
TrxR1 inh = qHTS Assay for Inhibitors of Mammalian Selenoprotein Thioredoxin Reductase 1 (TrxR1): qHTS; 390,000 compounds, 1% hits; Thioredoxin reductase 1, cytoplasmic (Rattus norvegicus), O89049; Potency, µM (titrated, usually from 114 µM), without a hit: top-dose activity change, negative = inhibition, actives largely listed as inhibitors; recombinant rTrxR1, NADPH fluorescence consumption, selenite substrate; further: nearly all actives have a fitted effect of over 65% in size
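Rat TrxR1 (90 nM in the dispensed reagent) was pre-reduced with 400 uM NADPH for 5 min at room temperature, then incubated with compound for 15 min. After 400 uM selenite was added, NADPH fluorescence (Ex 340/Em 450 nm) was followed for 8 min.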
TrxR1 substrate = qHTS Assay for Substrates of Mammalian Selenoprotein Thioredoxin Reductase 1 (TrxR1): qHTS. Thioredoxin reductase 1, cytoplasmic (Rattus norvegicus), O89049. Potency, µM (doses to about 114 µM), inactives show at the highest dose activity change, negative = substrate turnover. purified TrxR1 substrate turnover, NADPH consumption readout. 390,000 compounds, 0.01% hits; further: nearly all actives have a fitted effect of over 50% in size
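Rat TrxR1, dispensed at 90 nM, was prereduced with 400 uM NADPH (final) for 5 min at ~22 deg C, then incubated with compound 15 min before 400 uM selenite. A first-read NADPH fluorescence drop versus no-compound background flagged substrates.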
GALK inhibitor = qHTS Assay for Inhibitors of Human Galactokinase (GALK); Purified GALK, Kinase-Glo residual ATP luminescence; Potency, µM (series often up to 57.5 µM), without a hit: at the highest dose activity change, negative = inhibition, actives largely listed as inhibitors; 270,000 compounds, 0.007% hits
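Quantitative HTS: GALK 5 nM, ATP 35 uM, galactose 100 uM, 1 h room temperature, then luciferase-based ATP detection.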
* marks the source's active call; other numbers are inactive results; ? = inconclusive; nt = no result given; [ ] = dose if it differs, or a comment. An excerpt weighted towards active compounds, which were near 1.2% of everything screened. The call rests on the fitted dose curve; in most records, active means well fitted curve in the direction sought with a large enough effect; inconclusive means small, poorly fitted or top-dose-only effect, or another doubt; inactive means no such curve, though single readings can be large; an effect the other way counts as inactive or inconclusive. On the % scale 0 is the no-effect control and ±100 the full control effect; potency means the concentration at half of the fitted maximal effect.

SMILES	NPSR antagonist	TrxR1 inh	TrxR1 substrate	GALK inhibitor
O=C(c1cc2cc(Cl)ccc2[nH]1)N1CCN(C(=O)c2ccco2)CC1	nt	50µM*	5%	0%
CCn1c(Oc2ccc(F)cc2F)nc2c1c(=O)n(C)c(=O)n2C	nt	26%	11%	nt
C=C1C(=O)[C@@]23[C@H](O)C[C@@H]4C(C)(C)CC[C@H](O)[C@]4(C)[C@@H]2C[C@H](O)[C@@H]1[C@H]3O	-3%	16µM*	7%	nt
CCCn1cnc2c(Sc3c([N+](=O)[O-])ncn3C)nc(N)nc21	nt	3.2µM*	-4%	nt
O=C(Nc1ccc(Oc2ccccc2)cc1)C1CCN(c2c3c(nc4ncnn24)CCC3)CC1	13µM*	8%	3%	-5%
CC(C)c1ccc(NC(=O)CSc2nc(=O)n(CCCN3CCOCC3)c3c2CCCC3)cc1	nt	-8%	-6%	nt
O=C1C=C(Nc2ccccc2)c2ccccc2C1=O	10µM*	18%[57.1 µM]	-7%[57.1 µM]	-1%
O=[N+]([O-])c1ccc(N=Nc2c(Cl)cc(O)cc2Cl)cc1	7.9µM*	-39%	1%[2.29 µM]	6%
COc1ccc(Nc2nc(N)nc(CSc3nc4cc(OC)ccc4s3)n2)cc1	nt	9%	0%	nt
O=C(O)COc1ccc2c(c1)O/C(=C\c1ccco1)C2=O	nt	45µM*	-1%	nt
COc1ccccc1CN(Cc1c(Cl)cccc1Cl)S(=O)(=O)c1ccc(Br)cc1	nt	15%[57.1 µM]	5%[57.1 µM]	nt
CCOC(=O)c1ccc(-n2c(CCC(=O)O)ccc2-c2ccccc2)cc1O	nt	50µM*	2%	nt
O=[N+]([O-])c1ccc(C2Nc3cccc4cccc(c34)N2)cc1	-15%	35µM*	-7%	-1%
S=C(NCCCN(Cc1ccc(Cl)cc1)c1ccc(-c2ccccc2)cn1)NCCCN(Cc1ccc(Cl)cc1)c1ccc(-c2ccccc2)cn1	nt	14%	11%	nt
Cc1nc2ccccc2n2c(O)c(CC(=O)O)cc12	-29%[46.1 µM]	35µM*	34%	0%
Cc1ccc(/C=C/C(=O)Nc2cccnc2)o1	-36%	32µM*	4%[57.1 µM]	4%
CC(=O)c1cccc(OCc2cc(C(=O)N(C)CCc3ccccn3)no2)c1	nt	-28%	-2%	-2%
O=C1ON=C(c2ccccc2)/C1=C/c1cccnc1	-11%	21%	2%	8%
COc1cc(N(C)C)ccc1/C=C/c1ccnc2ccccc12	nt	10%	-1%	nt
COc1ccc(-c2cc3ncc(C)n3c(Nc3ncccc3C(N)=O)n2)cc1OC	nt	24%[57.1 µM]	63%[57.1 µM]	nt
O=C(c1cc2cc(Cl)ccc2[nH]1)N1CCN(c2ccccc2F)CC1	nt	9%	4%	1%
CC(C)Cn1cnc2c(Sc3c([N+](=O)[O-])ncn3C)nc(N)nc21	nt	2µM*	-8%	nt
O=C(O)c1cccc(Cn2c(Cl)c(/C=N/NC(=O)c3ccco3)sc2=O)c1	nt	79µM*	-19%	-6%
COCCn1nnnc1C(c1cc2cc(C)ccc2[nH]c1=O)N1CCCCCC1 (stereo unspecified)	-7%[46.1 µM]	4.5µM*	6%	0%
CC1CCN(c2ccc(NC(=S)NC(=O)c3ccc(-c4cccc([N+](=O)[O-])c4)o3)cc2)CC1	-7%[46.1 µM]	20µM*	-4%	-3%
SMILES	NPSR antagonist	TrxR1 inh	TrxR1 substrate	GALK inhibitor
O=c1cc(CO)oc(C(Nc2ccccn2)c2ccc(F)cc2)c1O (stereo unspecified)	-12%[46.1 µM]	8.9µM*	-3%	-2%
COc1cc(OC)c(NC(=O)c2nn(C)c3c2COc2ccccc2-3)cc1Cl	nt	16µM*	6%	nt
Cc1ccccc1CN1[C@H]2CCCC[C@@H]2OCCS1(=O)=O	nt	18%	4%	nt
CCCCN(C)CCNC(=O)c1cc2cc3ccc(OC)cc3nc2o1	nt	45µM*	606%	3%
CCOC(=O)C(NC(=O)CCl)(Nc1sc(C)c(CC)c1C#N)C(F)(F)F (stereo unspecified)	10%	56µM*	-6%	2%
CCOc1cc(-c2nnc(SCC(=O)NCc3ccccc3)nc2-c2ccc(OC)c(OCC)c2)ccc1OC	nt	-3%[57.1 µM]	-11%[57.1 µM]	nt
O=S1(=O)CCO[C@H]2CCCC[C@@H]2N1Cc1ccccc1	nt	15%	0%	nt
COc1ccc2[nH]c(=O)c(CN(Cc3ccco3)Cc3nnnn3Cc3ccccc3)cc2c1	?	?	4%	1%
O=C1/C(=C/N(C(=O)c2ccco2)c2ccc(Cl)cc2)Sc2ccccc21	-2%	40µM*	-7%	5%
CCOc1ccc2[nH]c(=O)c(C(c3nnnn3Cc3ccco3)N3CCN(C)CC3)cc2c1 (stereo unspecified)	?	4%[57.1 µM]	22%[57.1 µM]	1µM*
CN(C)S(=O)(=O)c1ccc(C(=O)Oc2cc(=O)[nH]c3ccccc23)cc1	5%[46.1 µM]	14µM*	3%	5%
O=C(NCC1CCCO1)c1nn2c(C(F)(F)F)cc(-c3ccc(Br)o3)nc2c1Br (stereo unspecified)	nt	14µM*	6%	-2%
COc1ccc(NC(=O)CN2C(=O)CC(c3ccc(C)c(C)c3)=Nc3ccccc32)cc1OC	nt	12%[57.1 µM]	-1%[57.1 µM]	nt
COc1ccc(NC(=O)CCCS(=O)(=O)c2nc(-c3ccc(OC)c(OC)c3)cc(C(F)(F)F)n2)cc1OC	nt	25µM*	-5%	nt
COc1cccc(C2C(C(=O)Nc3ccccc3OC)=C(C)Nc3nc4ccccc4n32)c1 (stereo unspecified)	nt	15%	13%	nt
O=C(CCN1CCC(c2cccs2)=N1)c1cccs1	-2%	22µM*	0%	nt
COCCCn1cnc2c(c1=O)c1nc3ccccc3nc1n2-c1ccc(C)cc1	-12%[46.1 µM]	-6%	6%[57.1 µM]	6%
CCn1c(=O)[nH]c2ccccc2c1=O	-2%[46.1 µM]	5%[57.1 µM]	9%[57.1 µM]	nt
O=C(CN1CCN(S(=O)(=O)c2ccc(Cl)cc2)CC1)c1ccc(O)c(O)c1	nt	25µM*	-9%	1%
Cc1ccc(S(=O)(=O)c2nc(-c3ccc(F)cc3)oc2N2CCN(c3ccccc3)CC2)cc1	nt	9%	-2%	nt
CC(=NCCc1c(C)[nH]c2ccc(OC(F)(F)F)cc12)C1=C(O)CC(c2ccccc2)CC1=O (stereo unspecified)	10µM*	24%[57.1 µM]	-2%[57.1 µM]	9%
CCC(CC)C(=O)Nc1ccc(-c2cn3cccnc3n2)cc1	nt	79µM*	765%	0%
Cc1ccc(Sc2ccc([N+](=O)[O-])cc2[N+](=O)[O-])nc1	10%	-39%	-3%[57.1 µM]	2%
CN(C)CCCN(C(=O)CCOc1ccccc1)c1nc2c(F)cccc2s1	17%	0.45µM*	18%[57.1 µM]	-1%
CCCC(=O)N(C)c1ccc(/C=C2\C=Cc3ccccc32)cc1	nt	20µM*	-7%	nt
Nc1ccc(C#Cc2ccccc2)cc1	-8%[46.1 µM]	-8%	-2%	0%
